Composite z-score data for 29 compounds are collected here from PubChem BioAssay.

For the test, the target named is Carbonic anhydrase 2 (Homo sapiens) (UniProt P00918). The test can be described thus: CAII small-molecule binders, profiling panel, biochemical, small-molecule microarray, Alexa647-labelled CAII (AID 1122). The settings on record: CAII-A647 binding fluorescence, higher = more signal.
On to `C=CCNC(=O)[C@H]1[C@@H]2C(=O)O[C@@H](c3ccccc3)[C@@H](c3ccccc3)N2[C@@H](c2ccc(O)cc2)[C@]12C(=O)Nc1ccc(C#CC3=CCCCC3)cc12`, for which the composite z-score turned out to be 0.416.
Next, `COC(=O)[C@@]1(Cc2ccccc2)[C@H]2c3cc(C(=O)N4CCCC4)n(Cc4ccc(C(F)(F)F)nc4)c3C[C@H]2CN1C(=O)c1ccccc1`: 0.478; `O=C1OCCC/C=C\[C@H]2OC34C=CCN(Cc5ccccc5)C(=O)[C@H]3N(CCCCCO)C(=O)[C@@H]4C12` (some centres undefined): 0.861; `CN(C)CCCNC(=O)[C@@]1(Cc2ccccc2I)c2ccccc2C(=O)N(Cc2ccccc2)[C@H]1c1ccc(CO)cc1`: 0.362.
Turning to `COC(=O)c1c(CC[C@@H](CO)NC(=O)N[C@@H](Cc2ccccc2)Cn2cc(-c3cncn3C)nn2)oc(C(C)=O)c1C(=O)OC`, the composite z-score amounted to 0.648.
With `CC(c1ccccc1)C(O)C1C=CC2C(=O)N(c3ccccc3)C(=O)C2N1Nc1ccc(C#N)cc1` (centres undefined), the composite z-score is 0.6.
For `CC(=O)c1ccc(C(O)C2C=CC3C(=O)N(C)C(=O)C3N2NC(=O)OC(C)(C)C)cc1` (centres undefined) the value was 0.885; for `C=CCC(OC(C)=O)[C@@H]1[C@@H](N(Cc2ccc(-c3ccccc3)cc2)C(=O)c2cccc3ccccc23)c2cc(OCCCO)ccc2N1C(=O)c1ccc2ccccc2c1` (some centres undefined), 0.0991; for `COC(=O)[C@@H]1N=C(c2ccc(OCCCO)cc2)O[C@@H]1c1ccccc1CN=[N+]=[N-]`, 0.552.
For `CCOC(=O)C1=CC[C@@H](c2ccccc2)N(S(=O)(=O)c2ccc(C)cc2)[C@H]1C#N` the value was 0.76; for `CC#CCO[Si](C#CCCCCCC)(C(C)C)C(C)C`, -0.553.
Next, `C=CCC(OC(C)=O)[C@@H]1[C@@H](N(Cc2ccc(-c3ccccc3)cc2)C(=O)c2ccc(C)cc2)c2cc(OCCCO)ccc2N1C(=O)c1ccc2ccccc2c1` (some centres undefined): -0.104.
Turning to `COc1ccc(C(O)C2C=CC3C(=O)N(C)C(=O)C3N2Nc2ccc([N+](=O)[O-])cc2[N+](=O)[O-])cc1OCc1ccccc1` (centres undefined), the composite z-score is 0.633.
For `CN1C(=O)C2C=CC(C(O)c3ccc(-c4ccccc4)s3)N(Nc3ccccc3)C2C1=O` (centres undefined) the value was 0.714.
For `N#Cc1ccc(C(O)C2C=CC3C(=O)NC(=O)C3N2Nc2ccccn2)cc1` (centres undefined) the value was 0.854; for `CCCC=C(CCC)[C@@H](NC(=O)c1ccco1)c1ccc(C(=O)OC)cc1`, 0.669.
Next, `COc1ccc([Si](C)(C)[C@@H]2[C@@H](CC(=O)N(CCO)Cc3ccccc3)O[C@]3(C(=O)N(Cc4ccc(N5CCC5=O)cc4)c4ccccc43)[C@H]2C)cc1`: -0.23; `Cc1ccc(F)cc1S(=O)(=O)N[C@@H]1CCN(Cc2ccc3[nH]ccc3c2)C1`: 0.713; `C=C(/C(=C/C[C@H](OC(=O)c1ccncc1)c1ccccc1OCCO)c1cc(C(=O)OC)ccc1OC)C(C)C`: 0.453.
On to `CCOC(=O)C1=CC[C@@H](c2ccc(F)cc2)N(S(=O)(=O)c2ccc(C)cc2)[C@H]1c1ccc([N+](=O)[O-])cc1`, for which the composite z-score is 0.223.
For `C=CC[C@@]1(C(=O)N(C)C)N=C(c2ccc(OCCCO)cc2)O[C@@H]1c1ccccc1` the value was 0.644.
For `CC(C)C(=C=CC[C@@H](O)c1cccc(OCCO)c1)CCO`, the composite z-score came out at 0.705.
For `[N-]=[N+]=NCc1ccccc1C[C@]1(C(=O)N2CCOCC2)N=C(c2ccc(OCCCO)cc2)O[C@H]1c1ccccc1CN=[N+]=[N-]` the value was 0.802; for `COc1ccc(NN2C(C(O)c3cc(C(F)(F)F)cc(C(F)(F)F)c3)C=CC3C(=O)N(C4CCCCC4)C(=O)C32)cc1` (centres undefined), 0.589.
For `CC=CC(O)C1C=CC2C(=O)N(C)C(=O)C2N1NC(=O)OC(C)(C)C` (centres undefined) the value was 0.774; for `[N-]=[N+]=NCc1ccccc1[C@@H]1OC(c2ccc(OCCCO)cc2)=N[C@]1(Cc1ccccc1)C(=O)NCc1ccccc1`, 0.782.
Next, `COCCOC(=O)N1C(=O)[C@@]2(c3cc(C#CCCO)ccc31)[C@H](C(=O)N1CCc3cc(OC)c(OC)cc3C1)[C@H]1C(=O)O[C@H](c3ccccc3)[C@H](c3ccccc3)N1[C@@H]2c1ccccc1OCCO`: 0.422.
In the case of `C=CCOC(=O)[C@@H]1[C@H]2C(=O)O[C@H](c3ccccc3)[C@H](c3ccccc3)N2[C@H](c2ccc(OCCOC(=O)[C@H]3C[C@H]4C(=O)NCC(=O)N4[C@H]3c3ccc(O)cc3)cc2)[C@@]12C(=O)Nc1ccc(I)cc12`, the composite z-score came out at 0.323.
Next, `C=CCC(OC(C)=O)[C@@H]1[C@@H](N(Cc2cc3ccccc3o2)C(=O)Cc2ccc(OC)cc2)c2cc(OCCCO)ccc2N1C(=O)Cc1ccc2ccccc2c1` (some centres undefined): -0.061.
